From PubChem BioAssay (NCI)
This is part of a sample that, as a whole, favours compounds with a hit. Of some 83,000 tested, about 20% had one in any assay.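 A percent growth of 40 corresponds to 60% growth inhibition; 0 means no net growth; -100 means all cells died. Active threshold: below 10.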 A number with no mark means an inactive call. Active and inactive are the calls of the source.

System: NCI/ADR-RES ovarian
Experiment: NCI-60 one-dose screen, 48 h (100 = growth as untreated, 0 = no growth, -100 = all killed)
Settings: 10 µM unless noted

Structure (SMILES) | growth
Clc1ccc(CNc2c3ccccc3nc3ccccc23)cc1 | 36.7%
CCCCN[C@H]1CC[C@@]2(C)[C@@H](CC[C@@]3(C)[C@H]2[C@H](O)C[C@H]2/C(=C(\CCC=C(C)C)C(=O)OC)[C@@H](OC(C)=O)C[C@@]23C)[C@@H]1C | 100%
N#Cc1c(NC(=O)c2ccccc2)sc2c1CCC(=O)C2 | 5.57% (active)
O=[N+]([O-])c1ccc(N/N=C(/C(=N/Nc2ccc([N+](=O)[O-])cc2)c2ccccc2)c2ccccc2)cc1 | 63.7%
Oc1c(Cl)cc(Cl)c2ccc(Cn3cc(-c4cc(C(F)(F)F)cc(C(F)(F)F)c4)nn3)nc12 | 97.8%
COc1cc(-c2cc(-c3ccc(N(C)C)cc3)nc(N3CCC(O)CC3)c2C#N)cc(OC)c1OC | 14.9%
Cc1nn(-c2ccccc2)c(Oc2ccccn2)c1-c1nc2ccccc2s1 | 98.1%
